{"source": "PubChem BioAssay AID624304", "about": "(Sanford-Burnham Center for Chemical Genomics, 2012)", "note": "The campaign covered roughly 360,000 compounds. About 1,800 (0.5%) were called active.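 The calls were made as follows: active = interference check ratio from 0.5 to 1.5 plus GFP to RFP signal ratio inhibition reaching or exceeding a fixed threshold (cut at about 30% in these data, passing the limit was not always enough); inactive = the rest.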 The full list was thinned out, with actives kept by preference."}
{"experiment": "suppressors of acrylamide-induced Pgst-4::GFP reporter in worms, primary screen, SKN-1 inhibitor project, whole organism, uHTS, GFP/RFP fluorescence ratio, strain VP596 (AID 624304)", "conditions": "C. elegans VP596 Pgst-4::GFP/RFP ratio, 24 h, at 21.8 µM, stronger effect = higher value"}
{"smiles": "CC(Oc1ccc(Cl)cc1)C(=O)OCC(=O)Nc1ncc(Cl)cc1Cl", "note": "(stereo not given)", "inhibition": "6.67% (inactive)"}
{"smiles": "CCOC(=O)/C=C/c1ccc(C(F)(F)F)cc1S(=O)(=O)NC(C)(C)C", "inhibition": "3.66% (inactive)"}
{"smiles": "COC[C@@H]1NS(=O)(=O)c2ccc(Br)cc2O[C@H]1c1ccccc1", "inhibition": "14.6% (inactive)"}
{"smiles": "CCCCSc1nnc(-c2ccc(C)cc2)o1", "inhibition": "1.11% (inactive)"}
{"smiles": "CC(C)C[C@@H](COc1ccccc1)N1CCN(CC(C)C)CCC1=O", "inhibition": "12.3% (inactive)"}
{"smiles": "O=C(NC(c1ccc(Cl)cc1)c1cnccn1)C1CCN(Cc2ccc(Cl)cc2)CC1", "note": "(stereo not given)", "inhibition": "-1.18% (inactive)"}
{"smiles": "COc1ccc2oc(N)nc2c1", "inhibition": "3.43% (inactive)"}
{"smiles": "Cc1ccnc(SCCn2c(Br)nc3c2c(=O)[nH]c(=O)n3C)n1", "inhibition": "-9.02% (inactive)"}
{"smiles": "O=C(CSc1nnnn1-c1ccccc1)NCc1ccco1", "inhibition": "-15% (inactive)"}
{"smiles": "COC(=O)c1ccccc1N=NNc1ccc([N+](=O)[O-])cc1", "inhibition": "20.6% (inactive)"}
{"smiles": "CCc1c(SCCC(=O)O)nc2ccccc2c1C", "inhibition": "-7.29% (inactive)"}
{"smiles": "Cc1cccc(N2CCN(C(=O)c3cccc(S(=O)(=O)N4CCc5ccccc5C4)c3)CC2C)c1", "note": "(stereo not given)", "inhibition": "-16.8% (inactive)"}
{"smiles": "CCOc1cc(C)ccc1OCc1nnc(SCC(=O)Nc2cccc(C(=O)O)c2)n1-c1ccccc1", "inhibition": "-9.28% (inactive)"}
{"smiles": "COc1ccc2nc(N3CCN(C(=O)c4ccc([N+](=O)[O-])o4)CC3)sc2c1", "inhibition": "2.32% (inactive)"}
{"smiles": "CN(Cc1nc2ccccc2c(=O)[nH]1)Cc1cc(=O)oc2ccc3ccccc3c12", "inhibition": "14.1% (inactive)"}
{"smiles": "Cn1nc(C(C)(C)C)c([N+](=O)[O-])c1C(N)=O", "inhibition": "11.7% (inactive)"}
{"smiles": "NC1=CC(=O)C(=O)c2cccnc21", "inhibition": "18.3% (inactive)"}
{"smiles": "CCc1nc2c(OCc3ccc(C(=O)OC)cc3)cccn2c1N(C)C(=O)C(C)C", "inhibition": "7.01% (inactive)"}
{"smiles": "CC1Cc2ccccc2N1S(=O)(=O)c1cccc(C(=O)NCC(c2ccco2)N2CCCC2)c1", "note": "(stereo not given)", "inhibition": "4.55% (inactive)"}
{"smiles": "CCOC(=O)[C@]12CCCC=C1N(CCC1=CCCCC1)C(=O)[C@H](CC(=O)N1CCOCC1)C2", "inhibition": "6.43% (inactive)"}
{"smiles": "O=C(NCc1cccnc1)c1nc(-c2cccs2)no1", "inhibition": "7.29% (inactive)"}
{"smiles": "CN1CCN(c2ccccc2NC(=O)COc2ccc(C3CCCCC3)cc2)CC1", "inhibition": "-4.71% (inactive)"}
{"smiles": "O=S(=O)(Cc1cc(Sc2ccccc2)nc(-c2ccccc2)n1)c1ccccc1", "inhibition": "44.9% (active)"}
{"smiles": "Cc1cc(C)cc(NC(=O)C2CCCN(S(=O)(=O)c3ccc4[nH]c(=O)ccc4c3)C2)c1", "note": "(stereo not given)", "inhibition": "11.9% (inactive)"}
{"smiles": "CCCCOC(=O)Nc1sc2nc(C)cc(C)c2c1-n1cccc1", "inhibition": "-12.8% (inactive)"}
{"smiles": "Cc1[nH]c(C)c(S(=O)(=O)N2CCN(c3cccc(C(F)(F)F)c3)CC2)c1C(=O)N1CCCC1", "inhibition": "16.8% (inactive)"}
{"smiles": "Cc1oc(-c2ccccc2F)nc1CS(=O)CC(=O)NCCN1CCCCC1C", "note": "(stereo not given)", "inhibition": "5.11% (inactive)"}
{"smiles": "O=S(=O)(c1ccc(Sc2nnc3ccccn23)nc1)N1CCOCC1", "inhibition": "10.2% (inactive)"}
{"smiles": "CCOC(=O)C1CN(S(=O)(=O)c2ccc(F)cc2)C1", "inhibition": "-3.48% (inactive)"}
{"smiles": "O=C(NC1CCCC1)c1cc(-c2ccccc2)on1", "inhibition": "37.3% (active)"}
{"smiles": "COc1cc(N2CCCC2)c(OC)cc1/C=C(/C#N)c1cccc(Br)c1", "inhibition": "45.8% (active)"}
{"smiles": "CCCCN1C[C@H](c2ccc(Br)cc2)[C@@H](CC(=O)Nc2ccc(Br)cc2)C1=O", "inhibition": "46.8% (active)"}
{"smiles": "O=[N+]([O-])c1ccc(N/N=C/c2ccccc2)cc1", "inhibition": "41.2% (active)"}
{"smiles": "O=S1(=O)CSCS(=O)(=O)C1", "inhibition": "10.6% (inactive)"}
{"smiles": "C#Cc1ccc(NC(=O)C2(C)CCN2C(=O)Cc2ccc(-c3ccccc3)cc2)cc1", "note": "(stereo not given)", "inhibition": "8.15% (inactive)"}
{"smiles": "O=C(NC(=S)Nc1ccc(S(=O)(=O)Nc2ncccn2)cc1)c1cccc(Br)c1", "inhibition": "-6.45% (inactive)"}
{"smiles": "CCOC(=O)c1cc(C)nc(S(C)(=O)=O)c1C#N", "inhibition": "13.5% (inactive)"}
{"smiles": "C=CCn1c(CC(=O)Nc2cccc(OC)c2)nnc1SCC(=O)NC1CCCCC1", "inhibition": "37.9% (active)"}
{"smiles": "CCOc1cc2[nH]c(=S)n(CCN3CCCCC3C)c(=O)c2cc1OCC", "note": "(stereo not given)", "inhibition": "-6.45% (inactive)"}
{"smiles": "Fc1c(F)c(C(F)(F)F)c(F)c(F)c1N1CCN(c2ccc3nnc(C(F)(F)F)n3n2)CC1", "inhibition": "-6.81% (inactive)"}
{"smiles": "C/C(=N\\NC(=O)OC(C)(C)C)c1ccc[nH]1", "inhibition": "10.7% (inactive)"}
{"smiles": "COc1cccc(NC(=O)C2C(c3ccccc3)C2(Cl)Cl)c1", "note": "(stereo not given)", "inhibition": "-10.4% (inactive)"}
{"smiles": "Cc1ccc(N/C(N)=N/c2nc(C(F)(F)F)cc(C(F)(F)F)n2)cc1", "inhibition": "2.4% (inactive)"}
{"smiles": "CN1CCN(S(=O)(=O)c2ccc(NC(=O)c3ccco3)cc2)CC1", "inhibition": "13.7% (inactive)"}
{"smiles": "COC(=O)Nc1sc2nc(C)cc(C)c2c1-n1cccc1", "inhibition": "6.78% (inactive)"}
{"smiles": "Cc1nc2cc(NC(=O)CSc3nc4c(C)cccc4cc3C#N)ccc2s1", "inhibition": "-3.68% (inactive)"}
{"smiles": "COc1cc2c(C(=O)N3CCN(C)CC3)c(CSc3ccccc3)n(C)c2cc1Br", "inhibition": "-4.81% (inactive)"}
{"smiles": "Fc1cccc2ncnc(OCc3ccccc3)c12", "inhibition": "3.79% (inactive)"}
{"smiles": "CCOc1ccc(NC(=O)N(CCC(C)C)C(C)c2ccco2)cc1", "note": "(stereo not given)", "inhibition": "-11.7% (inactive)"}
{"smiles": "CCOC(=O)c1cccc(NC(=O)C2CCN(c3ncnc4c3nc3n4CCCCC3)CC2)c1", "inhibition": "-10.7% (inactive)"}
{"smiles": "O=C(NC(=S)Nc1ccc(Cl)c(C(=O)O)c1)c1cncc(Br)c1", "inhibition": "-0.232% (inactive)"}
{"smiles": "CN1CCN(S(=O)(=O)c2ccc(N3CCN(c4ccccc4O)CC3)c([N+](=O)[O-])c2)CC1", "inhibition": "-7.8% (inactive)"}
{"smiles": "CCCCN1C(=S)NC[C@@H]1C(C)CC", "note": "(stereo not given in full)", "inhibition": "-0.152% (inactive)"}
{"smiles": "Nc1nc(NCCCN2CCOCC2)nc(Nc2ccccc2)c1[N+](=O)[O-]", "inhibition": "5.52% (inactive)"}
{"smiles": "Cc1ccc(-c2nc(CS(=O)CC(=O)NC3CCCC3)c(C)o2)cc1", "note": "(stereo not given)", "inhibition": "5.39% (inactive)"}
{"smiles": "O=C(/C=C/c1ccco1)Nc1ccc(Oc2ccccc2)cc1", "inhibition": "48.8% (active)"}
{"smiles": "c1ccc(Nc2nc(-c3ccncc3)cs2)nc1", "inhibition": "38.3% (active)"}
{"smiles": "Brc1ccc(-c2nnc(-c3ccccc3)o2)o1", "inhibition": "47.1% (active)"}
{"smiles": "O=C(O)CCCN1C(=O)C2C3c4ccccc4C(c4ccccc43)[C@@H]2C1=O", "note": "(stereo not given in full)", "inhibition": "-5.65% (inactive)"}
{"smiles": "O=C(CSc1nnc(-c2ccco2)o1)NCC(=O)c1ccccc1", "inhibition": "-0.628% (inactive)"}
{"smiles": "CC(=O)Nc1cccc(OCC(=O)/C=C2\\N(C)c3ccccc3C2(C)C)c1", "inhibition": "45.5% (active)"}
{"smiles": "COc1ccc(C(=O)N(C)CC(O)c2ccccc2)cc1OC1CCN(C(C)=O)CC1", "note": "(stereo not given)", "inhibition": "-1.73% (inactive)"}
{"smiles": "CC1(C(=O)NS(=O)(=O)c2cccs2)CCN1C(=O)Cc1ccc(-c2ccccc2)cc1", "note": "(stereo not given)", "inhibition": "35.1% (active)"}
{"smiles": "COc1ccc(C2C3=C(OC(C)=O)c4ccccc4C3=Nc3c2c(=O)n(C)c(=O)n3C)cc1", "note": "(stereo not given)", "inhibition": "2.4% (inactive)"}
{"smiles": "CCCSC(=S)NC1CCS(=O)(=O)C1", "note": "(stereo not given)", "inhibition": "10.7% (inactive)"}
{"smiles": "COC(=O)c1ccc(COC(=O)c2c(C)nn(Cc3ccccc3Cl)c2Cl)o1", "inhibition": "-0.292% (inactive)"}
{"smiles": "O=C(NC1CCCC1)C1CC(=O)N(c2ccc(F)cc2)C1", "note": "(stereo not given)", "inhibition": "0.701% (inactive)"}
{"smiles": "COc1ccccc1-c1cc(NC(C)=O)c2ncc(-c3ccc(F)cc3)n2c1", "inhibition": "18.1% (inactive)"}
{"smiles": "FC(F)(F)c1ccnc(Oc2ccc(C3=NCCS3)cc2)c1", "inhibition": "44.7% (active)"}
{"smiles": "Cc1ccc(-c2ccc(CN3C(C(C)C)C(=O)N(Cc4cn(CCC5OCCO5)nn4)CCS3(=O)=O)cc2)cc1", "note": "(stereo not given)", "inhibition": "12.6% (inactive)"}
{"smiles": "CC1(C(=O)NS(=O)(=O)c2ccccc2)CCN1C(=O)Cc1ccc(-c2ccccc2)cc1", "note": "(stereo not given)", "inhibition": "14.5% (inactive)"}
{"smiles": "Cc1onc(-c2ccccc2Cl)c1C(=O)NCCn1ccc2ccccc21", "inhibition": "39.7% (active)"}
{"smiles": "CCC(=O)N1CCc2cc(S(=O)(=O)CCC(=O)N3CCN(c4ccccc4F)CC3)ccc21", "inhibition": "20.2% (inactive)"}
{"smiles": "Brc1ccc(-c2noc(-c3ccccc3)n2)o1", "inhibition": "53.9% (active)"}
{"smiles": "Cn1c(CC(=O)Nc2ccc(F)cc2)nnc1SCC(=O)NC1CCCCC1", "inhibition": "7.79% (inactive)"}
{"smiles": "C=CCCC(=O)N1C[C@H]2CON(C)[C@H]2C[C@H]1c1cccc(Nc2ccccc2)c1", "inhibition": "3.69% (inactive)"}
{"smiles": "Clc1ccc(-c2csc(-c3ccncc3)n2)cc1", "inhibition": "73.1% (active)"}
{"smiles": "N#CC1(Nc2ccc(-c3ccc(Cl)cc3)cc2)CCCC1", "inhibition": "69% (active)"}
{"smiles": "COc1cccc(NC(=O)C(Sc2nnnn2C)c2ccccc2)c1", "note": "(stereo not given)", "inhibition": "17.4% (inactive)"}
{"smiles": "C[C@H]1CN([C@@H](C)CO)C(=O)CCCn2cc(nn2)CO[C@@H]1CN(C)C(=O)Nc1ccccc1", "inhibition": "1.2% (inactive)"}
{"smiles": "Cc1cc(Br)cn2c(Cc3ccccc3C(F)(F)F)c(-c3ccc(Cl)cc3)nc12", "inhibition": "12.9% (inactive)"}
{"smiles": "CCCCC1=CC2=CC(=O)C(C)(OC(=O)CC)C(=O)C2=CN1CCCOC(C)C", "note": "(stereo not given)", "inhibition": "19.4% (inactive)"}
{"smiles": "O=C(C1CCCO1)N1CCN(C(=O)C23CC4CC(CC(C4)C2)C3)CC1", "note": "(stereo not given)", "inhibition": "24.4% (inactive)"}
{"smiles": "Cc1nc2nc(CSc3nc4ccccc4s3)cc(=O)n2[nH]1", "inhibition": "31.9% (active)"}
{"smiles": "COc1ccc(CC(NC(C)=O)C(=O)NC2CCN(C(=O)C3CC3)CC2)cc1OC", "note": "(stereo not given)", "inhibition": "7.48% (inactive)"}
{"smiles": "CC(=O)N1CCN(C(=O)C2(NC(=O)Nc3ccc(C)cc3)CCCCC2)CC1", "inhibition": "-13.7% (inactive)"}
{"smiles": "CC1(C)NC(=O)N(CCCCSc2ccc(Cl)cc2)C1=O", "inhibition": "4.13% (inactive)"}
{"smiles": "CC(Cc1cccs1)N(Cc1ccc(Cl)cc1)C(=O)c1ccncc1", "note": "(stereo not given)", "inhibition": "8.76% (inactive)"}
{"smiles": "COc1ccc2nc(NC(=O)c3ccc(Br)s3)sc2c1", "inhibition": "38.2% (active)"}
{"smiles": "C/C(N)=C(/C#N)C(=O)COC(=O)c1cc(-c2ccc(C)cc2)nc2ccccc12", "inhibition": "-3.83% (inactive)"}
{"smiles": "N/C(=N\\OC(=O)Nc1ccccc1)c1ccno1", "inhibition": "11.3% (inactive)"}
{"smiles": "c1ccc2c(c1)CCc1snnc1-2", "inhibition": "11% (inactive)"}
{"smiles": "O=S(=O)(NC1CC2CCC1C2)c1ccc(Cl)cc1", "note": "(stereo not given)", "inhibition": "8.97% (inactive)"}
{"smiles": "COc1ccc(C(=O)NC(=S)Nc2ccccc2N2CCN(S(C)(=O)=O)CC2)cc1OC", "inhibition": "41% (active)"}
{"smiles": "CCC(C(=O)NCc1ccccc1)n1c(Cc2cc(F)cc(F)c2)nc2ccccc21", "note": "(stereo not given)", "inhibition": "-5.9% (inactive)"}
